Laboratory results taken from PubChem BioAssay.
Values without a mark were called inactive. For part of these data: Measured potencies and affinities stand elsewhere. Activity calls are given as the source filed them. Unless noted, no rule for the calls is given here.

Tests used:
[1] = antimalarial activity against Dd2 strain (AID 2302;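 active = growth inhibition above 50% at the single 2 µM test dose, taken to imply half-maximal potency below 2 µM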;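 also: 0% = DMSO untreated growth and 100% = chloroquine plus artemisinin killed control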); details: P. falciparum Dd2 in RBCs, LDH growth readout, 72 h; at 2 µM; active compounds read high
[2] = human hepatoma cell viability loss – ATP luminescence, cytotoxicity control for P. falciparum antimalarial project, primary screen (AID 2303;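 active = inhibition above 50%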;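 also: 0% = DMSO wells and 100% = digitonin-killed cells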); details: HepG2 viability, 24-48 h, at 10 µM, active compounds read high
[3] = biological target: L-lactate dehydrogenase (Plasmodium falciparum (isolate CDC / Honduras)) (UniProt Q27743); test: PfLDH activity inhibition – cell lysate, 3D7 strain, counter-screen for P. falciparum growth inhibition project (AID 2304);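 also: 0% = vehicle and 100% = reference inhibitor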; details: P. falciparum 3D7 crude extract, LDH APAD/NBT absorbance; at 2 µM; active compounds read high
[4] = inhibition of 3D7 malaria parasite growth – strain 3D7 (AID 2306);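 also: 0% = DMSO wells and 100% = chloroquine plus artemisinin control wells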; details: P. falciparum 3D7 erythrocytic growth, LDH absorbance, 72 h; at 2 µM; active compounds read high
[5] = biological target: Calcium-dependent protein kinase 1 (Plasmodium falciparum (isolate 3D7)) (UniProt P62344); test: PfCDPK1 kinase inhibitors, biochemical, TCAMS library (AID 1159585; cut-off not given, nearly all actives have IC50 up to about 0.98 µM;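 also: inhibitors leave more ATP so luminescence rises with inhibition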); details: recombinant PfCDPK1, Kinase-Glo ATP depletion luminescence
[6] = biological target: Plasmodium falciparum protein kinase 6 (PK6, PF3D7_1337100) (UniProt Q8IDW1); test: PfPK6 kinase inhibitors, biochemical, TCAMS library (AID 1159586); details: recombinant PfPK6, Kinase-Glo ATP depletion luminescence
[7] = biological target: Protein kinase 7 (PK7), Plasmodium falciparum 3D7 (PF3D7_0213400) (UniProt Q7YTF7); test: inhibition of Plasmodium PK7 catalytic activity – biochemical, TCAMS antimalarial set, Kinase-Glo luminescence (AID 1159587); details: recombinant PfPK7, Kinase-Glo ATP depletion luminescence
[8] = biological target: Calcium-dependent protein kinase 4 (Plasmodium falciparum (isolate 3D7)) (UniProt Q8IBS5); test: PfCDPK4 kinase inhibitors, biochemical, TCAMS library (AID 1159588; cut-off not given, nearly all actives have IC50 up to about 0.91 µM); details: recombinant PfCDPK4, Kinase-Glo ATP depletion luminescence
Calcium-dependent protein kinase 4 (Plasmodium falciparum (isolate 3D7)), sequence (Q8IBS5 whole entry, looked up): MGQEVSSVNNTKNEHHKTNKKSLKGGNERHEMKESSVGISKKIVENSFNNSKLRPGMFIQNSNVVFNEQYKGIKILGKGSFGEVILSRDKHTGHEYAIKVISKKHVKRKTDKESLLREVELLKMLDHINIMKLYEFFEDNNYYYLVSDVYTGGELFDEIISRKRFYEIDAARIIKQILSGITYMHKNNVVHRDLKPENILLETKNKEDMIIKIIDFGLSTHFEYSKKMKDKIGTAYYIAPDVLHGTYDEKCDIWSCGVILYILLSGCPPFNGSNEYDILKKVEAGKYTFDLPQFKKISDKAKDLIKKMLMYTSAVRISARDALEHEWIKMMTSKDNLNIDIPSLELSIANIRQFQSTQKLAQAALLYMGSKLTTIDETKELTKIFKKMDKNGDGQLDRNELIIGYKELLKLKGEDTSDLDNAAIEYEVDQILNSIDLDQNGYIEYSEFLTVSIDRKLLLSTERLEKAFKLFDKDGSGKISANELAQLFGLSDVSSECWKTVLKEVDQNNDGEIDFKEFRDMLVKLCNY

Calcium-dependent protein kinase 1 (Plasmodium falciparum (isolate 3D7)), sequence (P62344 whole entry, looked up): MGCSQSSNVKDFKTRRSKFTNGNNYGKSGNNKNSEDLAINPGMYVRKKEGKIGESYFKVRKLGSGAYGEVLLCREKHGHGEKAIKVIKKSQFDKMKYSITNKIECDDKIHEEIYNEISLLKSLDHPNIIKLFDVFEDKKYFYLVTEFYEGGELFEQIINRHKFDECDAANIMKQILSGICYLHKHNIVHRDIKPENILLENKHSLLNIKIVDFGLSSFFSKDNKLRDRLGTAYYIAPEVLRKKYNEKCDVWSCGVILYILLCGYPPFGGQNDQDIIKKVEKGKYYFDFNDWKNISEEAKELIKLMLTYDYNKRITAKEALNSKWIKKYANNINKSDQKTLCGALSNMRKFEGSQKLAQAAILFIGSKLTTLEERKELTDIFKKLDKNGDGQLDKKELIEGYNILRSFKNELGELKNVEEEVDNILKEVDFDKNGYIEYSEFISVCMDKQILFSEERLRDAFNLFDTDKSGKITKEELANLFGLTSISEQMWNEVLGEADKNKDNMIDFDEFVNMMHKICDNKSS
L-lactate dehydrogenase (Plasmodium falciparum (isolate CDC / Honduras)), sequence (Q27743 whole entry, looked up): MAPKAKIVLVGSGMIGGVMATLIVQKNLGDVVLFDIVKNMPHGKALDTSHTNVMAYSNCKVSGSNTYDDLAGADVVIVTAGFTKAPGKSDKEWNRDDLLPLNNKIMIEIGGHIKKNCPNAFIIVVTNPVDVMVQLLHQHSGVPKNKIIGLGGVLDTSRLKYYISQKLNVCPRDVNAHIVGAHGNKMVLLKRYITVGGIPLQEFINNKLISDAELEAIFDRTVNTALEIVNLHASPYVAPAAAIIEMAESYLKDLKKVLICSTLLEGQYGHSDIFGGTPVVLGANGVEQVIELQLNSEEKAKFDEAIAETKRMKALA
Protein kinase 7 (PK7), Plasmodium falciparum 3D7 (PF3D7_0213400), sequence (Q7YTF7 1-343): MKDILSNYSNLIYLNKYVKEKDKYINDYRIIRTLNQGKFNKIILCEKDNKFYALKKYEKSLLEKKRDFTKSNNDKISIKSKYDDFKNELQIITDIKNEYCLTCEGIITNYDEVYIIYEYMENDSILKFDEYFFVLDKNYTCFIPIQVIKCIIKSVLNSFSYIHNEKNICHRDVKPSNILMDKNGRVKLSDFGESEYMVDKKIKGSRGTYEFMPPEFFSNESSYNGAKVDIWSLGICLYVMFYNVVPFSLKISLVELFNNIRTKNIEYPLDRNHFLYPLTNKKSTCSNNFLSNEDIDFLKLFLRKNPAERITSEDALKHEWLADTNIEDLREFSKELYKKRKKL
Plasmodium falciparum protein kinase 6 (PK6, PF3D7_1337100), sequence (Q8IDW1 1-305): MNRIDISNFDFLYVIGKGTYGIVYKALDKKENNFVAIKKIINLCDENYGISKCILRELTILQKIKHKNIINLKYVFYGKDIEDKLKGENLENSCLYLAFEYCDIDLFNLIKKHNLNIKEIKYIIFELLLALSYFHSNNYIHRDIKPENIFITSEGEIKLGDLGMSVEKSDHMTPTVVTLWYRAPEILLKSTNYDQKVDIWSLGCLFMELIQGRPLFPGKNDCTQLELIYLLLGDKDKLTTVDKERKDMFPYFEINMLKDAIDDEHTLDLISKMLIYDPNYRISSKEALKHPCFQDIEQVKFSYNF

Row | SMILES | growth inhibition [1] | inhibition [2] | inhibition [3] | growth inhibition [4] | outcome [5] | outcome [6] | outcome [7] | outcome [8]
1 | CC(=O)NCCNCc1cccc(C(=O)NCc2cccc(C(F)(F)F)c2)c1 | -2% | 1% | 1% | 95% (active) | inactive | inactive | inactive | inactive
2 | O=C(NCC1CCC(C(=O)NC2CCCc3ccccc32)CC1)c1ccc(O)c(-c2cccc([N+](=O)[O-])c2)c1 (configuration not stated) | 97% (active) | 2% | -2% | 99% (active) | inactive | inactive | inactive | inactive
3 | CCCN(CCCCCCN(CCC)CCc1ccc(O)c(O)c1)CCc1ccc(O)cc1 | 5% | 0% | -1% | 90% (active) | inactive | inactive | inactive | inactive
4 | COc1ccc(Cn2c(Nc3cccc(C(F)(F)F)c3)nc3cc(C(=O)NCCN4CCCC4)ccc32)cc1Cl | 54% (active) | 11% | 2% | 97% (active) | inactive | inactive | inactive | inactive
5 | CC(C)(Oc1c(C2CCN(CCCCNC(=O)c3ccc(-c4ccc(C#N)cc4)cc3)CC2)ccc2c1CCCC2)C(N)=O | 82% (active) | 34% | 6% | 100% (active) | inactive | inactive | inactive | inactive
6 | COc1ccc2nccc([C@@H](O)CN3CCC(NC(=O)c4ccc(-c5ccccc5)s4)CC3)c2c1 | 81% (active) | 10% | -6% | 100% (active) | inactive | inactive | inactive | inactive
7 | Cc1cccc(C(=O)N2CCN(Cc3cccc(NC(=O)c4cccs4)c3)CC2)c1 | 95% (active) | 5% | 0% | 95% (active) | inactive | inactive | inactive | inactive
8 | Cc1cc(N[C@@H](CC(C)C)C(=O)NC2CCCC2)nc(NCc2ccccc2C)n1 | 44% | 2% | -3% | 98% (active) | inactive | inactive | inactive | inactive
9 | Cc1c(C)n(C2CCCC2)c2ncnc(OC3CCN(CC(=O)NC4CC4)CC3)c12 | 92% (active) | 13% | -4% | 95% (active) | inactive | inactive | inactive | inactive
10 | Cc1nn(C)c(C)c1CN(Cc1nc(-c2cccc(Oc3ccccc3)c2)oc1C)C1CC1 | 98% (active) | 7% | 0% | 101% (active) | inactive | inactive | inactive | inactive
11 | CC(C)N1CCN(CCCNc2c3ccccc3nc3ccccc23)CC1 | 1% | 29% | 8% | 100% (active) | inactive | inactive | inactive | inactive
12 | Cc1cc(N2CCN(CC3CCN(C)CC3)CC2)nc(Nc2ccc(Br)cc2)n1 | 100% (active) | 31% | 5% | 100% (active) | inactive | inactive | inactive | inactive
13 | CNC(=O)Cc1ccc(C(=O)Nc2cccc(-c3cccc(-c4nc5ccc(C(F)(F)F)cc5[nH]4)c3)c2)cc1 | 37% | 40% | 5% | 95% (active) | inactive | inactive | inactive | inactive
14 | O=C(/C=C/c1ccc(Cl)c(Cl)c1)NCCCCCN1CCC(NC(=O)c2cc(Cl)ccc2F)CC1 | 32% | 48% | 4% | 92% (active) | inactive | inactive | inactive | inactive
15 | CCCCN1CCCN(Cc2cccc(NC(=O)c3ccc(-c4ccccc4)cc3)c2)CC1 | 8% | 19% | 5% | 92% (active) | inactive | inactive | inactive | inactive
16 | CN1CCN(c2ccnc3ccc(NC(=O)Nc4ccccc4Br)cc23)CC1 | 95% (active) | 4% | -3% | 100% (active) | inactive | inactive | inactive | inactive
17 | CN(C)c1ccc(Br)c(Br)c1 | -4% | 17% | -5% | 86% (active) | inactive | inactive | inactive | inactive
18 | COc1ccccc1CNc1ccnc(NCCc2cccc(C(F)(F)F)c2)n1 | 68% (active) | 39% | -4% | 93% (active) | inactive | inactive | inactive | inactive
19 | Cc1cc(NCCCN2CCCC2=O)n2c(nc3ccccc32)c1C#N | 48% | 4% | -1% | 93% (active) | inactive | inactive | inactive | inactive
20 | CN1CCN(c2nsc3ccc(-c4ccc(NC(=O)Nc5cc(C(F)(F)F)ccc5F)cc4)cc23)CC1 | 64% (active) | 100% (active) | -3% | 99% (active) | inactive | inactive | inactive | inactive

Row | SMILES | growth inhibition [1] | inhibition [2] | inhibition [3] | growth inhibition [4] | outcome [5] | outcome [6] | outcome [7] | outcome [8]
21 | Cn1ccnc1CNC(=O)c1ccc(-c2cccc(-c3nc4ccc(F)cc4[nH]3)c2)cc1 | 8% | 8% | 7% | 96% (active) | inactive | inactive | inactive | inactive
22 | Cc1cccc2[nH]c(-c3ccc(-c4cccc(CNCCCN5CCCC5=O)c4)cc3)nc12 | 3% | 6% | -8% | 96% (active) | inactive | inactive | inactive | inactive
23 | N#Cc1ccc(-c2ccc(C(=O)NC3CCN(CCN4CCC(c5cn(CCO)c6ccccc56)CC4)CC3)cc2)cc1 | 79% (active) | 30% | -2% | 100% (active) | inactive | inactive | inactive | inactive
24 | Clc1ccc2nc(-c3cccnc3)[nH]c2c1 | 97% (active) | -11% | 2% | 92% (active) | inactive | inactive | inactive | inactive
25 | CCN(CC)CCN(Cc1ccc(-c2ccc(C(F)(F)F)cc2)cc1)C(=O)Cn1cc(Cc2cnn(C)c2)c(=O)nc1/C=C/c1cccc(F)c1F | 98% (active) | 11% | -2% | 95% (active) | inactive | inactive | inactive | inactive
26 | CCc1cc(=O)[nH]c(-n2nc(C)cc2NC(=O)CC(c2ccccc2)c2ccccc2)n1 | 75% (active) | 37% | 4% | 92% (active) | inactive | inactive | inactive | inactive
27 | C=CCCCNCC(NCCCNc1cc(=O)c2ccccc2[nH]1)c1cc(Br)cc(Br)c1 (configuration not stated) | 19% | -3% | -1% | 94% (active) | inactive | inactive | inactive | inactive
28 | CCN(CC)CCCC(C)N=C(Nc1ccc(C#N)cc1O)Nc1ccccc1Br (configuration not stated) | -2% | 4% | 2% | 89% (active) | inactive | inactive | inactive | inactive
29 | Cc1ccccc1C1CCN(C2CCC(NC(=O)c3ccc(-c4ccccc4F)o3)CC2)CC1 (configuration not stated) | 66% (active) | 42% | 1% | 99% (active) | inactive | inactive | inactive | inactive
30 | COc1ccc(Cc2c(C)nc3nc(N)nc(N)c3c2C)cc1OC | -4% | 66% (active) | -1% | 93% (active) | inactive | inactive | inactive | inactive
31 | CN(C)CCCNCCS(=O)(=O)c1cccc(Nc2ccc(-c3cccc(N(C)C)c3)cn2)c1 | -3% | 19% | -2% | 98% (active) | inactive | inactive | inactive | inactive
32 | CN1CCN(c2ccnc3ccc(NC(=O)Nc4cccc(C#N)c4)cc23)CC1 | 96% (active) | 11% | -1% | 99% (active) | inactive | inactive | inactive | inactive
33 | O=C(N[C@H]1CCN(CCc2ccc(O[C@H]3CCNC3)cc2)C1)c1ccc(Cl)c(Cl)c1 | 5% | 18% | -3% | 96% (active) | inactive | inactive | inactive | inactive
34 | COc1cccc(Nc2nc(Nc3cccc(C#N)c3)cc(C(F)(F)F)n2)c1 | 45% | 15% | 3% | 99% (active) | inactive | inactive | inactive | inactive
35 | COc1cccc2c(NN=Cc3ccccc3[N+](=O)[O-])ccnc12 | 43% | 8% | -3% | 99% (active) | inactive | inactive | inactive | inactive
36 | CCN(CCO)CCc1cccc(Nc2nccc(-c3c(-c4ccc(NC(=O)N(CC)CC)cc4)nn4ccccc34)n2)c1 | 95% (active) | 46% | 2% | 101% (active) | inactive | inactive | inactive | inactive
37 | COc1ccc(-c2cccc(NC(=O)c3cccc(C#N)c3)c2)cc1CN1CCN(C)CC1 | 16% | 25% | -2% | 91% (active) | inactive | inactive | inactive | inactive
38 | COC(=O)c1cccc(CNCc2ccc(-c3cccc(-c4nc5c(C)cccc5[nH]4)c3)cc2)c1 | 84% (active) | -7% | 7% | 102% (active) | inactive | inactive | inactive | inactive
39 | CN(CCN1CCCC1)c1nc2ccc(-n3cnc4cc(-c5ccc(Cl)cc5)sc4c3=O)cc2[nH]1 | 15% | 76% (active) | 3% | 93% (active) | inactive | inactive | inactive | inactive
